What was measured:
Assay in all cases: PBM binding z-score (relative to random genomic background probes); higher = stronger binding; sequences stand for … in GC…GCGATTGACAGCGTAGAATGAAGG
[1] = system: FXR:RXRa (NR concentration 270 nM, RXRa partner concentration 90 nM)
How it was run: (§1)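 The probes on custom Agilent 4×180K protein-binding microarrays were double-stranded, with 34-nt variable regions bearing direct-repeat seeds, single-nucleotide variants, half-site ablations and random human genomic background sequences. Incubation lasted 1 h with ligand-free nuclear receptor dimers in PBS pH 7.4, 2% milk, 0.02% Triton X-100, 1 mM DTT, 0.2 mg/mL BSA and 0.4 mg/ml salmon testes DNA. Antibodies against each partner (one per run) detected bound dimers, and fluorescence scans were regression-normalized. Binding z-scores take the random background probes as reference.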

[2] = system: LXRa:RXRa (NR concentration 270 nM, RXRa partner concentration 90 nM)
How it was run: as §1

[3] = system: LXRa homodimer (NR concentration 270 nM)
How it was run: as §1

[4] = system: LXRb:RXRa (NR concentration 270 nM, RXRa partner concentration 90 nM)
How it was run: as §1

[5] = system: LXRb homodimer (NR concentration 270 nM)
How it was run: as §1

[6] = system: PPARa:RXRa (NR concentration 270 nM, RXRa partner concentration 90 nM)
How it was run: as §1

[7] = system: PPARg:RXRa (NR concentration 180 nM, RXRa partner concentration 90 nM)
How it was run: as §1

[8] = system: PPARg:RXRa 270nM:90nM, anti-RXR (NR concentration 270 nM, RXRa partner concentration 90 nM)
How it was run: as §1

[9] = system: PPARg:RXRa 30nM:10nM, anti-RXR (NR concentration 30 nM, RXRa partner concentration 10 nM)
How it was run: as §1

[10] = system: PPARg:RXRa 90nM:30nM, anti-RXR (NR concentration 90 nM, RXRa partner concentration 30 nM)
How it was run: as §1

| Sequence | PBM binding z-score [1] | PBM binding z-score [2] | PBM binding z-score [3] | PBM binding z-score [4] | PBM binding z-score [5] | PBM binding z-score [6] | PBM binding z-score [7] | PBM binding z-score [8] | PBM binding z-score [9] | PBM binding z-score [10] |
| --- | --- | --- | --- | --- | --- | --- | --- | --- | --- | --- |
| AGTCAAAGTTCAGGACGAGGTAACGTACAGCACG | 4.02 | 3.94 | 1.42 | 1.7 | 0.128 | 3.3 | 4.64 | 4.76 | 2.19 | 3.73 |
| CCTTACGGGTCACTGACAGGTTAGAGCATTTGGA | 5.51 | 3.9 | 0.227 | 3.04 | -0.348 | 5.19 | 4.35 | 4.64 | 1.58 | 3.02 |
| ATATGTAGGTTATCGGGTCATTCAATTTGCGCAT | 3.06 | 3.55 | 1.95 | 3.51 | 0.979 | 5.11 | 7.6 | 6.31 | 3.98 | 6.15 |
| CGTACGAGGGCATGAGTTGATAGCAAATGCCGAT | 0.342 | 0.419 | -0.557 | 0.284 | -0.608 | 1.23 | 1.11 | 1.07 | 0.157 | 0.878 |
| TCGAGTAGGTTAGACGGGGCATTCAGCCAACATA | 0.121 | 0.00602 | -0.343 | 0.522 | -0.523 | 0.783 | 0.118 | 0.993 | 1.05 | 1.04 |
| TGAATGAGGTTAACGATCAGGGAACGTGGCGTCG | 1.98 | 1.82 | -0.477 | 0.806 | -0.194 | 3.2 | 2.41 | 2.48 | 0.951 | 1.83 |
| ACTAGCAGGCCAAGTTTGGGTCACTGAAACAAAG | 0.428 | 0.0569 | -0.409 | 0.671 | -0.515 | 1.52 | 0.0239 | 0.587 | -0.227 | -0.112 |
| CCGAGTAGGTTATGGGGCATGCAGGCAACGGTGA | 0.144 | 0.219 | -0.12 | 0.502 | -0.337 | 1.93 | 3.81 | 4.62 | 2.08 | 4.14 |
| TCTTGTAGATCAATAGAGATTAAGAAAGTGCGCT | -0.285 | 0.252 | -0.543 | -0.171 | -0.122 | -0.000927 | 0.302 | 1.34 | 2.5 | 2.08 |
| GCATATAGGTGATACAAGGTGAAAGTCCGATTGT | 1.98 | 0.421 | -0.185 | 0.234 | -0.213 | 2.26 | 1.73 | 2.17 | 0.808 | 1.33 |
| CGTACTGGGCCATTCAGAGGTCATTGATCATATG | 3.16 | 4.58 | 6.56 | 3.9 | 0.57 | 3.88 | 2.45 | 3.25 | 0.848 | 2.44 |
| ACTCGGAGCACAAAGGTCAGAGCTACGCCAGTGA | 3.44 | 3.72 | 1.25 | 3.11 | 0.00562 | 4.38 | 5.58 | 6.38 | 4.55 | 6.24 |
| CAGACTGGGGCAAGGTTACCATAACGCACAGCCA | 0.535 | 1.05 | -0.312 | 1.07 | -0.19 | 2.41 | 3.76 | 4.25 | 1.96 | 3.63 |
| CCTAGCAGGCCAGGGTCACTCACGCATTTCGCTT | 2.04 | 1.57 | -0.247 | 1.73 | -0.927 | 2.94 | 0.599 | 1.29 | -0.606 | 0.36 |
| CCGTACGGGTCACTGACAGGTTATAGCATTTGGA | 5.54 | 4.34 | 0.355 | 3.7 | -0.392 | 5.35 | 3.75 | 4.06 | 0.781 | 2.52 |
| TCTTGTTGATCAGCAGGTTAAGAAAGCTGGCCAA | 0.582 | 0.423 | -0.308 | 0.784 | -0.493 | 0.727 | -0.682 | 1.17 | 2.56 | 1.66 |
| CCGACAGGGGCAAAGGTTACCATACTCAGTACGA | 2.65 | 2.32 | -0.14 | 2.73 | -0.622 | 4.74 | 7.39 | 7.14 | 5.17 | 7.95 |
| TCTGCTAGGTTAACGATGGTCAGCTAATCTGCTA | -1.53 | 0.817 | -0.894 | -0.156 | -0.756 | 0.393 | -0.117 | 0.909 | 1.45 | 1.06 |
| CCTACTGGGCCACGAAAGGTCATTGGTTCAGTGA | 3.88 | 5.26 | 5.57 | 4.37 | 0.215 | 4.79 | 4.66 | 4.86 | 2.43 | 4.48 |
| TCTTGTAGATCTAGCAGGTTAAGAAAGCCTGAGT | 0.335 | 0.398 | -0.285 | 0.453 | -0.499 | 0.695 | -0.571 | 1.22 | 2.48 | 1.86 |
| TTACCAAGGTGGAGGTCGTTGATCCCTCTGTAGA | 1.68 | 1.96 | 0.12 | 1.66 | -0.0737 | 1.7 | 0.691 | 2.12 | 0.972 | 1.4 |
| CCGACTAGGGCATAAGGTTACCATAAGCCAGCCC | 0.247 | 2.13 | -0.18 | 1.02 | -0.736 | 2.19 | 2.8 | 3.77 | 1.43 | 3.27 |
| ACAAACAGGTGATGAAGGTAACTCAGGCTATCAT | 0.258 | 0.355 | 0.00497 | 0.22 | 0.327 | 0.415 | 0.866 | 0.462 | 0.363 | 0.0404 |
| GCGACTGGGGCAAAGCAGGTTACGATAAGGTTGG | 0.296 | -0.117 | -0.718 | 0.363 | -0.982 | 1.47 | 1.32 | 1.43 | -0.188 | 0.405 |
| CCATACGGGTCACGAGGTTATAGCACGACGAGCG | 6.99 | 4.32 | 0.528 | 3.79 | -0.0225 | 5.93 | 7.19 | 6.47 | 3.55 | 5.37 |

— the supplement of paper PMC6555819
